Screening data from PubChem BioAssay.
GRP78 ERSR act – qHTS for Inducers of the Endoplasmic Reticulum Stress Response (ERSR) in Human Glioma: qHTS. U87-MG GRP78 promoter luciferase reporter, 16 h. AID 602332, 2012. Potency, µM, for the others: top-dose activation, hits mostly activators. 420,000 compounds, 0.02% hits; active = well fitted activation curve with a large enough effect; also: potency is read from the fitted curve at half-maximal effect; series mostly up to about 76 µM; % of control where 0% means no effect; nearly all actives have a fitted effect of over 35% in size
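ERSR induction read as luciferase luminescence (Bright-Glo, 10 min at room temperature) in stably transfected human U87-MG glioma cells exposed to compounds for 16 h, using GRP78 as sensor.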
TRHR PAM – qHTS for Small Molecule Agonists and Allosteric Enhancers of Human TRH Receptor: Primary Screen for Enhancers | Thyrotropin-releasing hormone receptor (Homo sapiens), P34981 | TRHR cells, fluo-8 calcium fluorescence, EC20 TRH enhancement | enhancement, % at 2 µM | 360,000 compounds, 0.66% hits; in the data active = enhancement above about 30%; also: 0% is about no effect
Target sequence (P34981 whole entry, looked up): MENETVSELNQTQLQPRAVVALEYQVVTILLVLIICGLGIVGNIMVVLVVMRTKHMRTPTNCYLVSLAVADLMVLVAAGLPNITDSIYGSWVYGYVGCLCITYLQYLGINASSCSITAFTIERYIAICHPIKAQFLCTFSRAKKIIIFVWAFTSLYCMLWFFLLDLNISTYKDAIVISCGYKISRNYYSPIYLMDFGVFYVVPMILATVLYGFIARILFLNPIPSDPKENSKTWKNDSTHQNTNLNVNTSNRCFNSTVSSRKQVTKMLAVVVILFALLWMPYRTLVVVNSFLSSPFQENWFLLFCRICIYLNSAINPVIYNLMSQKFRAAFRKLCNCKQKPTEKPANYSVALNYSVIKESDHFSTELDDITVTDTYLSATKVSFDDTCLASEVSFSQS
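Enhancer read-out: after compound pinning and an initial kinetic agonist-mode read, an EC20 of TRH (10 nM final) was injected and fluo-8 calcium signal (Ex 480/Em 530) followed at 1 s/cycle for 100 cycles in TRHR-expressing cells.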
TRHR agonist – qHTS for Small Molecule Agonists and Allosteric Enhancers of Human TRH Receptor: Primary Screen for Agonists; activation, % at 2 µM; 360,000 compounds, 0.18% hits; TRHR cells, calcium flux fluo-8, FDSS agonist mode; also: 0% is about no effect
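TRHR-expressing cells loaded with fluo-8 calcium dye; 23 nL library compound pin-transferred, kinetic FDSS fluorescence (Ex 480/Em 530) recorded about 180 s for agonist-induced calcium release, before a 10 nM TRH EC20 addition for potentiator mode.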
D1 potentiator – Potentiators of Human D1 Dopamine Receptor: qHTS | potentiation, % at 10 µM | D(1A) dopamine receptor (Homo sapiens), P21728 | HEK293 TREx D1 cells, calcium flux, dopamine EC20 potentiation | 360,000 compounds, 0.036% hits; in the data active = potentiation above about 30%; also: 0% is about no effect
D1 antag – Antagonist of Human D 1 Dopamine Receptor: qHTS | D(1A) dopamine receptor (Homo sapiens), P21728 | HEK293 TREx D1 cells, calcium flux, dopamine EC80; hits give low values | activity change, negative = inhibition, % at 10 µM | 360,000 compounds, 3.2% hits | AID 504652, 2011; in the data active = activity change below about -30%; also: % is scaled to controls: 0 for no effect and ±100 for the full control effect
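Cells carrying a force-coupled, tetracycline-inducible human D1 receptor report calcium flux. Each well gets a 10 s baseline, compound with 180 s monitoring, then an EC80 dopamine stimulus with a second 180 s kinetic read.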
D1 agonist – Allosteric Agonists of the Human D1 Dopamine Receptor: qHTS; D(1A) dopamine receptor (Homo sapiens), P21728; HEK293 T-REx D1 cells, calcium flux, agonist mode; activation, % at 2 µM; 360,000 compounds, 1% hits; also: 0% is about no effect
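Inducible HEK293 T-REx D1 cells, force-coupled to calcium signalling, were plated at 4000 cells/well with tetracycline and held overnight at 30 C. After no-wash calcium dye loading, compound-evoked calcium rise over 180 s flagged agonists.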
Numbers without * were called inactive; ? = inconclusive; · = not tested or not shown. Hits are enriched below; roughly 4% of the tested compounds scored in any of these assays. Rule as the data show it, unless noted: active = activation above about 30%; inactive = the rest.

SMILES	GRP78 ERSR act	TRHR PAM	TRHR agonist	D1 potentiator	D1 antag	D1 agonist
CC1(C(=O)Nc2cccc3c2CCCC3)CCN1C(=O)CCC1CCCC1 (stereo not given)	-3.3%	·	·	·	·	·
C[C@@H]1CN(c2c(F)c(N)c3c(=O)c(C(=O)O)cn(C4CC4)c3c2F)C[C@H](C)N1	-2.6%	0.6	-0.5	-1.9	3.7	1.0
O=c1c(-c2ccc(Cl)cc2)nc2cnc(N3CCNCC3)nc2n1CCc1ccccc1	-1.9%	·	·	·	·	·
O=C(COC(=O)c1ccccc1Cl)Nc1nccs1	-2.2%	1.9	-1.0	-3.6	-5.4	44.9*
CCC(=O)N1CCc2cc(S(=O)(=O)NC(CC(C)C)C(=O)NCc3ccc(F)cc3)ccc21 (stereo not given)	-1.4%	11.9	-1.1	3.8	-39.6*	-0.9
O=C(/C=C/Nc1ccc(F)cc1)c1ccc(Oc2ncccn2)cc1	2.7%	3.6	0.1	-9.3	-41.3*	1.6
Cc1c(N=C2Nc3cccc4cccc2c34)c(=O)n(-c2ccccc2)n1C	-0.9%	6.3	9.9	-6.1	-8.0	36.5*
CCCn1c(-c2cccs2)nc2c1c(=O)[nH]c(=O)n2Cc1ccccc1	-2.8%	-5.7	-0.8	-4.8	-26.9	1.5
Cc1ccc(Cl)cc1N1CCN(S(=O)(=O)c2ccc3[nH]c(=O)c(=O)[nH]c3c2)CC1	-4.3%	5.9	0.8	-2.1	-6.8	25.2
COc1ccccc1NC(=O)NCc1ccc2c(c1)OCO2	·	-11.5	-0.9	-5.6	6.3	0.7
Cc1nn(C)c(Cl)c1S(=O)(=O)N(Cc1ccco1)c1ncnc2nc[nH]c12	-2.4%	·	·	·	·	·
COC(=O)C1CCCCN1C(=O)c1cc(COc2cccc3cnccc23)on1 (stereo not given)	·	-3.1	1.9	-6.3	-42.6*	22.9
CC1CCCN(S(=O)(=O)c2ccc3c(c2)c(=O)nc2ccccn23)C1 (stereo not given)	-3.5%	-3.4	-0.1	-7.8	-14.6	0.4
Cc1ccccc1CNC(=O)c1cccc(NC(=O)N2CCSc3ncccc32)c1	-3.4%	6.0	-0.8	-2.1	-24.1	3.8
Nc1nnc(SCC(=O)Nc2ccc(N3CCOCC3)c(Cl)c2)s1	-3.6%	12.6	-2.2	-1.1	-36.6*	8.7
COC(=O)COc1ccc2c(-c3ccc(OC)cc3)cc(=O)oc2c1	25.1µM*	-2.7	-0.7	-3.5	·	-2.2
CC(C)OC(=O)OCOP(=O)(CO[C@H](C)Cn1cnc2c(N)ncnc21)OCOC(=O)OC(C)C	-3.9%	·	·	·	·	·
CSC1=NC2(CC(c3ccccc3)Oc3cc(O)ccc32)CC(C)(C)N1 (stereo not given)	-3.4%	2.7	0.3	8.2	30.3	166.7*
CC(=O)Nc1c(NCC(C)C)c2ccccc2oc1=O	-3.7%	10.1	1.2	-1.9	12.3	0.7
CC(C)CO/N=C1/C[C@@H](O)[C@@H](O)[C@@H]2[C@@H]3C(=O)N([C@@H](C)c4ccccc4)C(=O)[C@H]3CC[C@H]12	-2.6%	·	·	·	·	·
CCn1cnc2c(Nc3ccc(Cc4cccnc4)cc3)nc(C#N)nc21	·	-8.3	-0.6	4.2	-2.3	2.6
Cc1nc2ccc([N+](=O)[O-])cc2c(=O)n1Cc1ccc(F)cc1	-4.5%	-13.6	0.0	-4.6	-32.1*	7.3
Cc1ccnc2nc(C(=O)OCCOc3ccc(F)cc3)nn12	-1.2%	5.2	-3.0	0.4	-14.3	3.2
Cc1ccc(CNC(=O)c2cccc3c2C(=O)c2ccc(N4CCOCC4)cc2S3(=O)=O)cc1	-2.7%	3.1	2.4	-2.6	·	48.6*
CCc1cc(CNC(=O)c2cc(COc3ccc(C)nc3)on2)on1	4.0%	2.0	0.0	-3.5	-6.9	2.4
SMILES	GRP78 ERSR act	TRHR PAM	TRHR agonist	D1 potentiator	D1 antag	D1 agonist
CCNc1nc(Oc2ccc(=O)n(C)n2)nc(N2CCOCC2)n1	-4.2%	3.0	0.7	-5.5	8.2	4.5
COc1ccc(CCNC(=O)CCC(=O)N2CC(C)Oc3ccc(Cl)cc32)cc1OC (stereo not given)	-4.7%	1.3	-0.7	-7.9	-57.6*	-0.7
Cc1ccc(-c2nnc(Nc3cccc(Br)c3)c3ccccc23)cc1S(=O)(=O)N1CCN(C)CC1	-3.6%	-0.7	0.2	-5.3	-2.4	1.0
CC1CN(C(=O)c2ccc(NS(=O)(=O)c3ccc(C(C)(C)C)cc3)cc2)CC(C)O1 (stereo not given)	-3.1%	6.5	4.7	-3.6	-3.8	34.6*
COc1ccc(S(=O)(=O)N2CCN(Cc3cccc(Cl)c3)CC2)cc1	-1.2%	-0.9	0.3	-2.0	-38.6*	1.1
O=S(=O)(/C=C/c1ccccc1)Nc1ccc(F)cc1	-6.7%	30.8*	0.5	1.5	0.0	7.3
COc1ccccc1C(=O)NNC(=S)Nc1ccccc1	4.6%	0.1	-0.1	-3.3	-30.6*	5.3
N#C/C(=C/c1cc[nH]c1)C(N)=S	-4.4%	32.7*	-0.1	-5.3	-1.0	2.2
COc1cccc(/C=C/C(=C2/C(=O)N(c3ccccc3)N=C2C)c2ccc(Br)cc2)c1OC	-2.9%	-23.5	0.4	-11.2	-84.8*	0.3
O=C(Nc1ccc(S(=O)(=O)NCc2ccccc2)cc1)Nc1ccc2c(c1)OCO2	0.9%	3.1	1.3	-9.9	-40.2*	8.0
Cc1cc(C(=O)CSc2nc(N)cc(=O)[nH]2)c(C)n1CC1CCCO1 (stereo not given)	-1.0%	·	·	·	·	·
COCCC1CCCCN1C(=O)c1cc(COc2cccc(C(C)=O)c2)on1 (stereo not given)	12.6%	-0.2	0.4	-7.5	-49.1*	11.5
CC[C@]1(C(=O)OC)[C@H]2C(=O)N(C)C(=O)[C@H]2[C@H]2CN=C(SCc3ccc(C(=O)OC)cc3)N21	-1.2%	·	·	·	·	·
COc1ccc(C(=O)NNC(=O)c2ccc(C)cc2)cc1S(=O)(=O)N1CCCC1	-3.5%	5.7	0.1	-6.8	9.8	-0.7
CC(C)C(=O)N1CCN(c2ccc(NC(=O)c3ccc([N+](=O)[O-])o3)cc2Cl)CC1	-18.0%	-4.7	-1.7	-3.9	-41.2*	13.2
Cc1ccc(CN(C(=O)COc2c(C)cccc2C)C2CCS(=O)(=O)C2)o1 (stereo not given)	·	-4.7	-0.5	2.2	-42.8*	-2.4
COc1ccc(N/C(=N/c2nc(C)cc(C)n2)NC(=O)c2ccccc2)cc1	-1.6%	-5.1	0.4	-13.9	-59.4*	0.0
O=C(N/N=C/c1ccc(O)cc1)c1csc2ccccc12	?	-6.2	-0.4	-2.0	-57.1*	1.1
